# In PubChem BioAssay (NCATS):
# Values joined by “and” are separate entries in the source; they are usually repeats but may differ in a detail not shown here. Equal values may be shown once. Inconclusive results are not listed. Active and inactive are the calls of the source. Unless noted, calls come from the whole dose curve; as a rule, active = well fitted curve in the direction sought with a large enough effect; inconclusive = small, poorly fitted or top-dose-only effect, or another doubt; inactive = no such curve, though single readings can be large; an effect the other way counts as inactive or inconclusive.
# Tests used:
# [1] = biological target: Tyrosine-protein kinase Yes (Homo sapiens) (UniProt P07947); test: qHTS for small molecule inhibitors of Yes1 kinase: Primary Screen (AID 686947); note: nearly all actives have a fitted effect of over 60% in size; note: potency is the fitted concentration of half-maximal effect
# Chain of Tyrosine-protein kinase Yes (Homo sapiens) (P07947 whole entry, looked up): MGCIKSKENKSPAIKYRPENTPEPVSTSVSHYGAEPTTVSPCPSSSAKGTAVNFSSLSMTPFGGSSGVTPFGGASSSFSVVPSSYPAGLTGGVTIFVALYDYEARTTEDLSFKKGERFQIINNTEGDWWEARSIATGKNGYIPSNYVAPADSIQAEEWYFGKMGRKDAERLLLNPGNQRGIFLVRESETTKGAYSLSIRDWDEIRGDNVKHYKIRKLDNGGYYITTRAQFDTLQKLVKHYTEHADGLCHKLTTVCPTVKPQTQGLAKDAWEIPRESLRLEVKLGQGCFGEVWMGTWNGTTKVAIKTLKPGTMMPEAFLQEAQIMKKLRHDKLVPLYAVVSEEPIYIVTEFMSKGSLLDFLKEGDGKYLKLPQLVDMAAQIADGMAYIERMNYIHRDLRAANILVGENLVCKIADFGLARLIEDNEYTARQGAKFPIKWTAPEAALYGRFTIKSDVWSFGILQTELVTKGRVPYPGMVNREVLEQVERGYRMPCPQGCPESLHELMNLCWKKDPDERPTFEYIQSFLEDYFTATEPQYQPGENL
# Procedure, shortened: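 ADP-Glo luminescence readout; final 4 nM Yes1, 0.1 mM ATP, 0.3 mg/mL poly(E4Y), Tris pH 7.5, MgCl2, DTT, Brij-35. 20 min compound preincubation, 60 min reaction at RT. Normalized to DMSO wells with and without enzyme.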
# [2] = qHTS for small molecule inhibitors of Yes1 kinase: Counter Assay (AID 686950);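 note: no kinase present so only ADP-Glo detection of a fixed ADP amount is tested; luminescence from ADP-Glo reporting ADP in a fixed ATP and ADP mixture; 0% = DMSO wells with ATP plus ADP and -100% = ATP-only wells without ADP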
# Procedure, shortened: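 Enzyme-free detection counter-screen: compounds preincubated 20 min in buffer, then 0.08 mM ATP plus 0.02 mM ADP added for 60 min at room temperature; ADP-Glo luminescence. Buffer 50 mM Tris pH 7.5, 10 mM MgCl2, 150 mM NaCl; normalized to ATP+ADP and ATP-only controls.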
# [3] = qHTS Assay for Identifying Gametocytocidal Compounds (AID 743244);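 note: % is set by controls: 0 for no effect and ±100 for the full control effect; actives lower the fluorescent signal which means gametocytes are killed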; conditions: P. falciparum 3D7 stage III-V gametocytes, alamarBlue, 72 h; max response: stronger effect = lower value
# Procedure, shortened: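 A resazurin-based viability read-out was applied to mature P. falciparum gametocytes: 72 h compound treatment, then 24 h dye incubation, with falling fluorescence signalling gametocytocidal effect.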
# [4] = qHTS profiling for inhibitors of Plasmodium falciparum (3D7) proliferation (AID 743322; call rule not given here;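 note: infected erythrocytes exposed to compound for 72 h before lysis; 100% = DMSO vehicle wells and 0% = 0.29 µM artemisinin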); conditions: P. falciparum 3D7 proliferation; at 28.7 µM (top of the series)
# Procedure, shortened: (§1)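 Erythrocytes infected with P. falciparum (0.3% parasitemia, 2.5% hematocrit) incubated with compounds 72 h at 37 C, 5% CO2. Lysis with saponin/Triton buffer containing SYBR Green I, overnight at room temperature in the dark; DNA fluorescence (485/535 nm) normalised to 0.29 uM artemisinin and DMSO.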
# [5] = qHTS profiling for inhibitors of Plasmodium falciparum (DD2) proliferation (AID 743323; call rule not given here); conditions: lower = more inhibition; at 28.7 µM (top of the series)
# Procedure, shortened: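 Parasite DNA quantified by SYBR Green fluorescence (ex 485, em 535 nm) after saponin/Triton lysis and overnight dark incubation. Cultures: 0.3% parasitemia, 2.5% hematocrit, 72 h, 37 C; data scaled between DMSO and 0.29 uM artemisinin.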
# [6] = qHTS profiling for inhibitors of Plasmodium falciparum (HB3) proliferation (AID 743324); conditions: Plasmodium falciparum HB3 blood-stage proliferation; at 28.7 µM (top of the series);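 note: 100% = DMSO vehicle wells and 0% = artemisinin-treated control wells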
# Procedure, shortened: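 P. falciparum HB3 grown in erythrocytes (0.3% parasitemia, 2.5% hematocrit final) with compound for 72 h at 37 C, 5% CO2. Parasite DNA detected by SYBR Green after saponin/triton lysis overnight; normalized to 0.29 uM artemisinin and DMSO.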
# [7] = qHTS profiling of the MIPE4 collection as inhibitors of Plasmodium falciparum (3D7) proliferation (AID 743344; call rule not given here;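 note: scaled between DMSO vehicle wells and 0.29 µM artemisinin as full inhibition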); conditions: P. falciparum 3D7 in erythrocytes, SYBR Green DNA fluorescence, 72 h; at 28.5 µM (top of the series) unless noted
# Procedure, shortened: as §1
# [8] = qHTS profiling of the MIPE4 collection as inhibitors of Plasmodium falciparum (DD2) proliferation (AID 743345; call rule not given here); conditions: P. falciparum Dd2 in erythrocytes, SYBR Green DNA, 72 h; at 28.5 µM (top of the series) unless noted
# Procedure, shortened: as §1
# [9] = qHTS assay for environmental chemicals that activate the Aryl hydrocarbon Receptor (AhR) signaling pathway (AID 651777); conditions: 1A2-DRE human hepatoma cells, luciferase, 24 h; activation: stronger effect = higher value; note: nearly all actives have a fitted effect of over 15% in size; note: potency is the fitted concentration of half-maximal effect; for activation: % of control where 0% means no effect
# Procedure, shortened: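 Concentration–response screening used 1,200 1A2-DRE cells per well, 24 hr compound exposure (37 C, 5% CO2), and One-Glo luminescence as the AhR-driven CYP1A2 reporter signal.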
# [10] = biological target: Peroxisome proliferator-activated receptor alpha (Homo sapiens) (UniProt Q07869); test: qHTS assay for small molecule agonists of the peroxisome proliferator-activated receptor alpha (PPARalpha) signaling pathway (AID 651778); conditions: PathHunter PPARalpha complementation, chemiluminescence, 6 h; stronger effect = higher value; note: % of control where 0% means no effect
# Chain of Peroxisome proliferator-activated receptor alpha (Homo sapiens) (Q07869 whole entry, looked up, the tested form may be a part): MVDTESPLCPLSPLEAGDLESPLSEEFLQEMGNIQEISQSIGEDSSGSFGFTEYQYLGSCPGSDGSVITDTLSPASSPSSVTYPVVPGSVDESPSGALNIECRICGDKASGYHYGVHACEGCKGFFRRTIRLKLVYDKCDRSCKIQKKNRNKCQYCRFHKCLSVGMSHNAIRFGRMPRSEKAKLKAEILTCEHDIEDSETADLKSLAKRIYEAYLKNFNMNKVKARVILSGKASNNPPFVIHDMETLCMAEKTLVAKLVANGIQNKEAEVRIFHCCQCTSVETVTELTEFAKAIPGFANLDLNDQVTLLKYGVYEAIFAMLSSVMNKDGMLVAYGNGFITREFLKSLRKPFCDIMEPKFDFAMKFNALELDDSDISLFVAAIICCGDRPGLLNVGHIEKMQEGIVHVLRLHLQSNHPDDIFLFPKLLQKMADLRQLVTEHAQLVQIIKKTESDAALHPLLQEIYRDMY
# Procedure, shortened: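 Enzyme-fragment complementation assay in which ligand-bound PPARalpha translocates and forms an active enzyme that generates chemiluminescence. Cells were plated overnight, exposed to compound for 6 hr at 37 C, and then given detection reagent for 60 min at room temperature.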
# [11] = biological target: Nuclear receptor ROR-gamma (Homo sapiens) (UniProt P51449); test: qHTS assay for small molecule antagonists of the retinoid-related orphan receptor gamma (ROR-gamma) signaling pathway (AID 651802);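 note: CHO cells with doxycycline-induced ROR-gamma expression; % is set by controls: 0 for no effect and ±100 for the full control effect; nearly all actives have a fitted effect of over 60% in size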
# Chain of Nuclear receptor ROR-gamma (Homo sapiens) (P51449 whole entry, looked up): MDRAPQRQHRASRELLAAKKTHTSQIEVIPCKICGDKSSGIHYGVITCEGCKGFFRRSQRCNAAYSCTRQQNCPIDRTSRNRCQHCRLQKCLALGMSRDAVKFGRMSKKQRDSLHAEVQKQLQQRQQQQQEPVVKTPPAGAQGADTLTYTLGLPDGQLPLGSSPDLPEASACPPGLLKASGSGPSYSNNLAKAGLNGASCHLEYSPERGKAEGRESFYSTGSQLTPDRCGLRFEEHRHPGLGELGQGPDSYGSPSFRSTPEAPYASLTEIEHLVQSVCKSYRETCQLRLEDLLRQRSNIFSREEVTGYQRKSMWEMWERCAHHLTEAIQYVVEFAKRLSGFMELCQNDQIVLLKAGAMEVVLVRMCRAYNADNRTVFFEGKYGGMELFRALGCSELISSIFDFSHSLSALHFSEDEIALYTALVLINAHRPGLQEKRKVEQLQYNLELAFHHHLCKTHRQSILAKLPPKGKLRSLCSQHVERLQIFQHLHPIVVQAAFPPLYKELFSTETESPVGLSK
# Procedure, shortened: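 Antagonism is scored as a fall in luminescence from a RORE-luciferase reporter in CHO cells expressing ROR under a TET-inducible promoter, measured 16hr after doxycycline induction in the presence of compound.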
# [12] = biological target: Arylsulfatase A (Homo sapiens) (UniProt P15289); test: qHTS screen for enhancers of Arylsulfatase A (ASA1): LOPAC Validation Assay (AID 720538); conditions: outcome: dose series up to 57.5 µM; note: 0% is about no effect
# Chain of Arylsulfatase A (Homo sapiens) (P15289 whole entry, looked up): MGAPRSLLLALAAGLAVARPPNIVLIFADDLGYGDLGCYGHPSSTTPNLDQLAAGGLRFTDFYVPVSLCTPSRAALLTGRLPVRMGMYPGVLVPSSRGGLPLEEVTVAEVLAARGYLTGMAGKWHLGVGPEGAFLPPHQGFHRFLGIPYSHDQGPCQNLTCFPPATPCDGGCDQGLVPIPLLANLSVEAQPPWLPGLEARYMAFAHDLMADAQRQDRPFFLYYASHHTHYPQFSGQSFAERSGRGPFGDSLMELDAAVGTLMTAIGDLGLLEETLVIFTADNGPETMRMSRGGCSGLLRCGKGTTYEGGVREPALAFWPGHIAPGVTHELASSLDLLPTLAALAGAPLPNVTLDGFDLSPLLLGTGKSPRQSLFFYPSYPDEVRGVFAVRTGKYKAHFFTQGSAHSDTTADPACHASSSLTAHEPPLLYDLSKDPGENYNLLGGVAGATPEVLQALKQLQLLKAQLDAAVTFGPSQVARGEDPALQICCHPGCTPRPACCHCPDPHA
# Procedure, shortened: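 First, ASA-I179S fibroblasts from an MLD patient adhered for 6 hrs. Next, compounds were added for 48h. Then pNCS substrate (0.5mM final) with lysis buffer reacted 14h at room temperature before NaOH stop and fluorescence measurement.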
# [13] = qHTS for compounds that reverse cellular toxicity of Amyloid beta (A-beta) peptide in yeast: LOPAC Validation Assay (AID 720559);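 note: plate controls were DMSO for no effect and equimolar ferric chloride plus clioquinol rescue for full effect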
# Procedure, shortened: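 Activity is expressed relative to DMSO and an equimolar ferric chloride/clioquinol mix. Compounds were pinned into medium with A-beta-expressing yeast, grown 48 hr at 30 C, then read by absorbance at 600 nm.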
# [14] = qHTS for Activators of Parkin Expression: LOPAC Validation Assay (NLuc Reporter) (AID 720572;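 note: 0% = DMSO and 100% = positive control compound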)
# Procedure, shortened: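 Neuronal cells with a Parkin promoter-driven FLuc/NLuc coincidence reporter were treated 24 h at 37 C in 7-point dose response (LOPAC). NLuc luminescence read after FLuc; signals normalized to DMSO and positive control (100%).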
# [15] = qHTS for Activators of Parkin Expression: LOPAC Validation Assay (FLuc Reporter) (AID 720573;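 note: 0% = DMSO and 100% = positive control compounds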)
# Procedure, shortened: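 A neuronal cell line harbouring FLuc and NLuc reporters behind the Parkin promoter was exposed to compounds for 24 h. Firefly luciferase signal, measured after 10 min with detection reagent, was scaled to DMSO and positive-control wells.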
# [16] = qHTS assay for small molecule antagonists of the retinoid-related orphan receptor gamma (ROR-gamma) signaling pathway - cell viability counter screen (AID 720652; active = well fitted curve in the direction sought with a large enough effect in the repeat runs; an effect the other way counts as inactive or inconclusive;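 note: CHO reporter cells with doxycycline-induced ROR-gamma expression; compound exposure lasted 16 hr before ATP read; % is set by controls: 0 for no effect and ±100 for the full control effect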)
# Procedure, shortened: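 Cytotoxicity is quantified via intracellular ATP (CellTiter-Glo luminescence) in doxycycline-induced CHO ROR response element-luciferase reporter cells treated with compound for 16 hr at 37 C, 5% CO2.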
# [17] = qHTS assay for small molecule agonists of the antioxidant response element (ARE) signaling pathway measured by Nrf2-dependant transcriptional activity - cell viability counter screen (AID 720653; active = well fitted curve in the direction sought with a large enough effect in the repeat runs; an effect the other way counts as inactive or inconclusive; note: % is set by controls: 0 for no effect and ±100 for the full control effect); conditions: ARE-bla HepG2 viability, CellTiter-Glo ATP luminescence, 16 h; max response: stronger effect = lower value
# Procedure, shortened: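 ARE-bla HepG2 cells treated with compounds for 16 h at 37C; this counter screen measures viability as intracellular ATP by CellTiter-Glo luminescence after 30 min at room temperature.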
# [18] = biological target: Hexokinase-4 (Homo sapiens) + Glucokinase regulatory protein (Homo sapiens) (UniProt P35557+Q14397); test: qHTS assay for inhibitors of recombinant human GCK-GKRP interaction: Diaphorase-coupled assay (AID 743205)
# Chain of Hexokinase-4 (Homo sapiens) + Glucokinase regulatory protein (Homo sapiens) (P35557 whole entry, looked up): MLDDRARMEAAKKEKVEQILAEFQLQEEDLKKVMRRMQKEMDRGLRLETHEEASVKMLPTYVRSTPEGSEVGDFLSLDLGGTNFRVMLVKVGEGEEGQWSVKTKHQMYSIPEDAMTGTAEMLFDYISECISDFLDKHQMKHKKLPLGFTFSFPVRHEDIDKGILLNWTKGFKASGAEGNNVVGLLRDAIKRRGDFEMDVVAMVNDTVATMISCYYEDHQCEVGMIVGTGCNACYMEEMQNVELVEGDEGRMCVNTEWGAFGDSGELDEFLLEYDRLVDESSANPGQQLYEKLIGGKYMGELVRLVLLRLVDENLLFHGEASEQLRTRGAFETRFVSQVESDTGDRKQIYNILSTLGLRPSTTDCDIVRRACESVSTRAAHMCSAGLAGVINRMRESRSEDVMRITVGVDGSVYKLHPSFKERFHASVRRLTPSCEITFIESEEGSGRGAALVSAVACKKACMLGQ
# Chain of Hexokinase-4 (Homo sapiens) + Glucokinase regulatory protein (Homo sapiens) (Q14397 whole entry, looked up): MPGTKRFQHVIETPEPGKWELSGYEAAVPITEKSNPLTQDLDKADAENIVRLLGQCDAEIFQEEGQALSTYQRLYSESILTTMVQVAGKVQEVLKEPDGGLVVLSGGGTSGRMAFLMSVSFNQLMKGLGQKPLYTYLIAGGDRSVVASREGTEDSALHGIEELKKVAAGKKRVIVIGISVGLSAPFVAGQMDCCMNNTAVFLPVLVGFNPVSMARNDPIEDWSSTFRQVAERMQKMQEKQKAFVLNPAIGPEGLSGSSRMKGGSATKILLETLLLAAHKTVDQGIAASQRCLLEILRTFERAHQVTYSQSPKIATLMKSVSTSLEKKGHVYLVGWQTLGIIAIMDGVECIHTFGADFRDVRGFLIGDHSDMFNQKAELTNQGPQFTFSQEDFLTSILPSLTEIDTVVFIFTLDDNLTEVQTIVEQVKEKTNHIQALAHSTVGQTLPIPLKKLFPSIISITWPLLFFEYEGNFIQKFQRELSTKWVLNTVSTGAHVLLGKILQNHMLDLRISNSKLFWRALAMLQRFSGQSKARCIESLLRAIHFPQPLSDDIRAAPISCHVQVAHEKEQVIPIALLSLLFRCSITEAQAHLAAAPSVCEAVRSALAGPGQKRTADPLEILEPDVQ
# Procedure, shortened: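 Inhibitors of the GCK–GKRP complex relieve GKRP suppression of GCK, detected through a G6PDH–diaphorase cascade reducing resazurin. Human GST-GCK and FLAG-GKRP are used at 10 nM with 5 mM glucose and 0.4 mM ATP.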
# [19] = qHTS assay for cell viability of HEK293 cells (AID 743288); conditions: ATP luminescence (CellTiter-Glo), 18 h; max response: stronger effect = lower value; note: % is set by controls: 0 for no effect and ±100 for the full control effect; nearly all actives have a fitted effect of over 50% in size
# Procedure, shortened: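 The Tox21 protocol used parental HEK293 cells treated for 18 h at 37 C with compounds delivered by pintool; ATP-coupled luminescence after 30 min at room temperature gave viability.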
# [20] = qHTS assay for cell viability of the p53RE-bla HCT-116 cell line (AID 743292); note: % is set by controls: 0 for no effect and ±100 for the full control effect; nearly all actives have a fitted effect of over 55% in size
# Procedure, shortened: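 Compound-exposed HCT-116 (p53RE-bla) cells, 4,000 per well, were kept 16 h at 37 C following a 5 h preincubation. Cell number was estimated from total ATP by CellTiter-Glo luminescence read after 30 min at room temperature.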
smiles,measurement,setting,value
CC(C)[C@H](CO)Nc1nc(Nc2ccc(C(=O)O)c(Cl)c2)c2ncn(C(C)C)c2n1,Potency,[1],0.0194 µM (active)
same,outcome,[2],inactive
same,max response,[3],63.2% (inactive)
same,remaining parasite growth % (stronger effect = lower value),[4],41.8%
same,"activity, percent of control",[5],35.2%
same,"remaining proliferation (% of control), lower = more inhibition",[6],28.6%
same,"parasite growth, % of DMSO control",[7],29.4%
same,"parasite growth remaining, % of DMSO control (lower = more inhibition)",[8],51%
CC(C)C(=O)Nc1ncc(-c2cc(C(F)F)nn2-c2c(Cl)cccc2Cl)s1,Potency,[1],27.4 µM (active)
same,outcome,[2],inactive
same,max response,[3],17% (inactive)
same,remaining parasite growth % (stronger effect = lower value),[4],0.0648%
same,"activity, percent of control",[5],-0.314%
same,"remaining proliferation (% of control), lower = more inhibition",[6],-0.0078%
same,"parasite growth, % of DMSO control",[7],9.88%
same,"parasite growth remaining, % of DMSO control (lower = more inhibition)",[8],13.6%
O=C(CCCCCCC(=O)Nc1ccccc1)NO,Potency,[1],inactive
O=C1NC(=O)C(c2ccccc2)(c2ccccc2)N1,activation,[9],-0.809% (inactive) and 0.125% (inactive) and -0.632% (inactive)
same,max response,[10],-3.11% (inactive) and -0.24% (inactive) and -0.609% (inactive)
same,Potency,[11],inactive
same,outcome,[12],inactive
same,outcome,[13],inactive
same,Potency,[14],inactive
same,Potency,[15],inactive
same,Potency,[16],inactive
same,max response,[17],-13.1% (inactive) and -3.11% (inactive) and 0.97% (inactive)
same,outcome,[18],inactive
same,max response,[3],-6.42% (inactive) and 2.98% (inactive) and 10.3% (inactive)
same,max response,[19],6.32% (inactive) and -2.27% (inactive) and 1.15% (inactive)
same,Potency,[20],inactive
Clc1ccc(-c2nc3sccn3c2C=NOCc2ccc(Cl)c(Cl)c2)cc1,Potency,[1],inactive
same,outcome,[2],inactive
same,max response,[3],17.5% (inactive)
same,remaining parasite growth % (stronger effect = lower value),[4],110%
same,"activity, percent of control",[5],101%
same,"remaining proliferation (% of control), lower = more inhibition",[6],103%
same,"parasite growth, % of DMSO control",[7],30.7%
same,"parasite growth remaining, % of DMSO control (lower = more inhibition)",[8],51.5%
O=c1cc(-c2ccccc2)oc2cc(O)cc(O)c12,Potency,[9],39.8 µM (active)
same,max response,[10],-1.65% (inactive)
same,max response,[17],-2.85% (inactive)
same,max response,[19],-14.1% (inactive)
same,Potency,[20],inactive
same,"parasite growth, % of DMSO control",[7],48.1%
same,"parasite growth remaining, % of DMSO control (lower = more inhibition)",[8],89.3%
COc1ccc(C2CC(c3ccccc3)=NN2c2ccc(S(N)(=O)=O)cc2)cc1 (configuration not stated),Potency,[1],inactive
same,outcome,[2],inactive
same,max response,[3],-8.6% (inactive)
same,remaining parasite growth % (stronger effect = lower value),[4],23.3%
same,"activity, percent of control",[5],40.1%
same,"remaining proliferation (% of control), lower = more inhibition",[6],19.1%
same,"parasite growth, % of DMSO control",[7],50.4%
same,"parasite growth remaining, % of DMSO control (lower = more inhibition)",[8],99.9%
CN(C)Cc1ccc(-c2nc3cccc4c3n2CCNC4=O)cc1,Potency,[1],13.7 µM (active)
same,outcome,[2],inactive
same,max response,[3],13% (inactive)
same,remaining parasite growth % (stronger effect = lower value),[4],86.1%
same,"activity, percent of control",[5],90%
same,"remaining proliferation (% of control), lower = more inhibition",[6],94%
same,"parasite growth, % of DMSO control",[7],64%
same,"parasite growth remaining, % of DMSO control (lower = more inhibition)",[8],100%
O=c1c(O)c(-c2ccc(O)cc2)oc2cc(O)cc(O)c12,max response,[10],-3% (inactive) and -2.05% (inactive)
same,max response,[17],-6.13% (inactive) and -4.97% (inactive)
same,max response,[19],3.99% (inactive) and -0.18% (inactive)
same,Potency,[20],inactive
same,"parasite growth, % of DMSO control",[7],24.5%
same,"parasite growth remaining, % of DMSO control (lower = more inhibition)",[8],97.3%
